# IDE cell inh: cellular human IDE inhibition | P14735 | actives 0.41% (n = 320,000) | AID 434962 | HEK cells, FAbetaB cleavage, fluorescence polarization | inhibition, % at 5.59 µM;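 active means percent inhibition above the average of all tested compounds plus 3 SD, set per screening campaign, cut at about 16% in these data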;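 further: IDE supplied by intact live HEK cells; FP after avidin binding of uncleaved biotin substrate so inhibition keeps polarization high; 0% = DMSO wells and 100% = 60 µM reference IDE inhibitor Ii1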
# HDAC3 inh: human HDAC3 inhibition. O15379. recombinant HDAC3, fluorogenic peptide/trypsin coupled, fluorescence. inhibition, % at 8.3 µM. actives 0.15% (n = 320,000). AID 2718; in the data active means inhibition above about 26%, passing the limit was not always enough
# Target sequence (O15379 whole entry, looked up): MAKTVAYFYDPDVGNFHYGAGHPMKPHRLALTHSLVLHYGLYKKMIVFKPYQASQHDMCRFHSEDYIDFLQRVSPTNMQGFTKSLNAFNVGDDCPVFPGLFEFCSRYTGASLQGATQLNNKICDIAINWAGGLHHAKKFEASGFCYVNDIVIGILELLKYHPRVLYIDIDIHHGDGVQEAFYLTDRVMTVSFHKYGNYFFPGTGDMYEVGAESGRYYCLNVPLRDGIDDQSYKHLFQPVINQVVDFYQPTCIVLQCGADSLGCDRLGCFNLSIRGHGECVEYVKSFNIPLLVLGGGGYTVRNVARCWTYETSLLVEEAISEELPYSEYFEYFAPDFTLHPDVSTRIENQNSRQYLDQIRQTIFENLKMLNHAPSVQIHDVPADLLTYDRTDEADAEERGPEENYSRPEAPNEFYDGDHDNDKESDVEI
# IDE act: IDE (human) activation, cell-based; activation, % at 5.96 µM; actives 0.073% (n = 340,000); HEK cells, FAbeta-B cleavage, fluorescence polarization; 0% vehicle, 100% cell-free pure enzyme wells;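 active means activation above the mean of all tested compounds plus 3 SD, set per screening campaign, cut at about 17% in these data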
# Mot1-301 SUMO: SUMOylation pathway inhibition by Mot1-301 growth rescue; S. cerevisiae Mot1-301 growth rescue, ATP luminescence, 38.5C; percent above DMSO median, 100 means doubled; growth rescue, % at 18.8 µM; actives 1% (n = 320,000); AID 2716;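 active means every valid replicate shows activation above 250% relative to neutral control wells; inactive means the rest, any valid replicate at or below 250%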;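 further: OY570 slx delta 5 strain wells were the positive control but not used for scaling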
# LANA-H2B inh: blocks KSHV LANA binding to histone H2A/H2B | cell-free LANA-H2A/H2B peptide, fluorescence polarization | Q9QR71 | inhibition, % (concentration not given with the values) | AID 2629 | actives 0.6% (n = 320,000); in the data active means inhibition mostly above about 10%, no sharp cut-off; inactive means mostly below about 6.7%
# Mot1 SUMO dose: yeast SUMO pathway inhibition in dose response | S. cerevisiae Mot1-301 galactose growth, ATP luminescence, 24 h; -100 = growth of slx-deleted rescue strain | 2,300 tested, under 10 active | AID 493004 | shares compounds with Mot1-301 SUMO | growth activity, percent, % at 42 µM;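 active means Signal drops as the depositor expects, and the fitted half-maximal dose is no more than ten times the top valid tested dose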;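 further: more negative values mean stronger growth rescue toward the control strain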
# An asterisk follows results filed as active; . = no result shown; + = active, no number; [ ] = remark or other dose. Sampled rows, rich in hits. Any-hit rate of the full collection: about 2.1%.
SMILES,IDE cell inh,HDAC3 inh,IDE act,Mot1-301 SUMO,LANA-H2B inh,Mot1 SUMO dose
CCOC(=O)N1CCN(c2cc3[nH]c(=S)[nH]c3cc2F)CC1,-7.1,11.8,-9.5,399.7*,0.9,0.3
O=C(CCNC(=O)c1ccccc1Cl)NCc1cccnc1,-10.8,4.5,0.3,16.0,4.6,.
COCCn1c(SCc2ccc(Cl)cc2)nc2c1c(=O)[nH]c(=O)n2C,1.8,2.6,4.3,+,4.3,-0.1
COc1ccc(NC(=O)Nc2ccc(OC)cc2)cc1,4.5,-2.1,4.7,391.5*,-2.5,0.1
COc1ccc(NC(=O)CSc2nnc(-c3ccccn3)n2-c2ccccc2)cc1OC,0.8,-2.9,-3.6,475.4*,-3.0,0.4
O=C(CC(c1ccccc1)c1ccccc1O)NCCN1CCOCC1 (stereo not given),-4.7,-0.1,-4.8,428.3*,1.9,0.9
O=C(c1ccc(Cl)c(S(=O)(=O)NCc2ccccc2)c1)N1CCN(c2ccccn2)CC1,1.9,-5.7,-6.3,-14.0,-3.3,.
COc1cc2c(cc1OC)C(COc1cccc(C(F)(F)F)c1)NCC2 (stereo not given),4.9,0.9,4.7,-5.5,-1.9,.
CCCCC(=O)Nc1nnc(/C=C/c2ccc(OC)cc2)s1,3.6,-0.1,1.2,713.9*,-2.5,0.0
Cn1c(=O)c2c(nc3n2CC(O)CN3c2ccccc2)n(C)c1=O (stereo not given),9.3,-2.3,0.2,13.5,-0.6,.
OC(Cc1cccnc1)c1ccccc1 (stereo not given),.,.,1.9,.,.,.
C=CC[C@]12C[C@@H](OC)C(=O)C=C1O[C@@H](c1ccc(OC)c(OC)c1)[C@H]2C,2.3,4.6,5.7,-11.1,1.1,.
CCC1(C)Cc2c(sc(NC(=S)NC(=O)c3ccccc3)c2C#N)CO1 (stereo not given),1.7,3.7,-7.0,0.0,0.0,.
O=C(CCc1ccccc1)NCC(c1ccco1)N1CCc2ccccc21 (stereo not given),-3.6,3.2,5.5,13.6,0.1,.
O=C(CC1C(=O)NCCN1Cc1cccc(Oc2ccccc2)c1)NCCc1ccncc1 (stereo not given),-2.0,0.4,1.3,19.5,-0.5,.
O=C(O)c1ccc(N=C2c3ccccc3-c3ccccc32)cc1,.,.,-4.6,.,.,.
CCOc1ccccc1NC(=O)c1ccc2c(c1)C(=O)N(CC(C)C)C2=O,3.8,-6.6,5.5,550.9*,-3.2,1.3
O=C(c1ccc([N+](=O)[O-])o1)N1CCN(c2nc3c(Cl)cccc3s2)CC1,1.2,8.3,-2.0,769.4*,-4.6,-0.9
O=[N+]([O-])c1nn(-c2ccc(Cl)cc2)n(O)c1=NCc1ccccc1Cl,-0.5,.,-1.0,+,0.0,-0.8
O=C1Nc2ccccc2/C1=C/c1ccc([N+](=O)[O-])cc1,4.2,-0.1,-2.1,476.9*,2.8,-0.4
COCCn1c(=NC(=O)c2ccc(S(=O)(=O)N3CCOCC3)cc2)sc2cc(S(N)(=O)=O)ccc21,2.5,-5.7,5.3,551.5*,-9.4,-0.8
COc1ccc(C(=O)Sc2ccc(Cl)cc2)cc1OC,2.6,2.1,3.4,+,3.3,0.0
CC(=O)NCCc1nc2cc(NC(=O)c3ccc(F)cc3)ccc2n1C,.,1.7,-2.8,741.0*,-1.3,0.5
O=c1c2ccccc2nc(COc2ccccc2)n1/N=C/c1cn[nH]c1-c1ccccc1,2.4,2.5,-17.2,647.1*,3.8,-0.7
CC1(C)c2[nH]c3ccccc3c2C[C@@H]2C(=O)N(Cc3ccc(F)cc3)C(=O)N21,-2.4,-2.7,-0.5,93.3,4.8,.
SMILES,IDE cell inh,HDAC3 inh,IDE act,Mot1-301 SUMO,LANA-H2B inh,Mot1 SUMO dose
O=C(CN1C(=O)CNC1=O)Nc1cc(Cl)cc(Cl)c1,-0.8,-5.7,3.0,0.9,1.4,.
CC1Cc2ccccc2N1C(=O)COC(=O)c1ccc([N+](=O)[O-])o1 (stereo not given),9.2,1.2,-3.9,-11.2,-0.2,.
CNS(=O)(=O)c1cccc(C(=O)NCC2(N3CCCCC3)CCCCC2)c1,-3.0,7.7,7.7,402.2*,-0.7,0.3
Cc1noc(C)c1CSCC(=O)Nc1nc2c(F)cc(F)cc2s1,-9.9,2.8,-1.9,0.0,2.4,.
COc1ccc(-n2c(C)cc(C(=O)CN3C(=O)NC4(CCCc5sccc54)C3=O)c2C)cc1 (stereo not given),3.6,9.9,1.8,+,-6.0,-1.0
O=C(Nc1cccc2ncccc12)c1cc(Br)ccc1Cl,1.3,5.2,2.1,4.3,-1.4,.
CC(=O)N1c2ccc([N+](=O)[O-])cc2NC(=O)CC1C (stereo not given),-3.4,0.4,2.8,600.2*,-0.5,-0.5

# Screening results: PubChem BioAssay, several laboratories
